This is a sample that favours compounds with a hit; in the whole collection about 5.7% have one here.
ssDAF12 agonist = activators of S. stercoralis DAF-12 nuclear receptor | HEK293 ssDAF-12/GRIP1 lit1-tk-luc reporter, luminescence; % of 3 µM dafachronic acid response | activation, % at 6.8 µM | hit rate 1% among 370,000 | AID 652126;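 active means activation above the mean over all tested compounds plus 3 SD, cut at about 0.9% in these data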;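 further: 0% = DMSO-only wells and 100% = 3 µM delta7-dafachronic acid wells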
DAX1 inh-1 = inhibits human nuclear receptor DAX1. HEK293 Gal4-DAX1 luciferase reporter, luminescence. P51843. inhibition, % at 6.75 µM. hit rate 0.99% among 340,000;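 active means inhibition above the mean over all tested compounds plus 3 SD, cut at about 4.2% in these data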;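 further: 0% = DAX1-transfected cells with DMSO and 100% = empty-vector control cells with DMSO; inhibition shows as a rise in luminescence from relieved DAX1 repression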
Target sequence (P51843 207-470 limits assumed): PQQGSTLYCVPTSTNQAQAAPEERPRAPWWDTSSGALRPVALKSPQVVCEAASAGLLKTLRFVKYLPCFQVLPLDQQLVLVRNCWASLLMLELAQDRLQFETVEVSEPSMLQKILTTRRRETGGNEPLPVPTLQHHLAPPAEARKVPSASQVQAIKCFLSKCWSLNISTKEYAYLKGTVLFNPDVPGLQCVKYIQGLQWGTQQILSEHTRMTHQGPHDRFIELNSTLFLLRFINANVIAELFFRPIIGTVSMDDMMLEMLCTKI
DAX1 inh-2 = blocks DAX1 repression of SF-1 activated StAR promoter | AID 652010 | inhibition, % at 6.8 µM | HEK293T StAR-luciferase reporter, SF-1/DAX-1 repression relief | hit rate 1.1% among 370,000;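 active means inhibition above the mean over all tested compounds plus 3 SD, cut at about 3.6% in these data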;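 further: 0% = DAX-1 cells with DMSO and 100% = cells lacking DAX-1 with DMSO; higher inhibition means more luminescence from relief of DAX-1 repression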
hcDAF-12 act = activators of H. contortus DAF-12 nuclear receptor | HEK293 hcDAF-12 lit1-tk-luc reporter, luminescence; 0% DMSO, 100% Δ7-dafachronic acid | hit rate 1.4% among 370,000 | activation, % at 6.8 µM | AID 652067;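 active means activation above the mean of all tested compounds plus 3 SD, cut at about 5.5% in these data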;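 further: 100% = response to 3 µM Δ7-dafachronic acid high control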
hgDAF-12 ag = hgDAF-12 agonism, primary luciferase screen; activation, % at 6.8 µM; HEK293 GAL4-hgDAF12 UAS-luciferase reporter, agonist luminescence; normalized to butyrate control; hit rate 1.8% among 370,000; AID 687014;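 active means activation above a cutoff set at the mean of all screened compounds plus 3 SD, cut at about 10% in these data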;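 further: 0% = DMSO wells and 100% = sodium butyrate wells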
AHR act = activators of human aryl hydrocarbon receptor; P35869; AHR-responsive luciferase reporter cells, luminescence; activation, % at 5 µM; hit rate 2.5% among 320,000; AID 2796; in the data active means activation above about 47%;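 further: 0% = vehicle wells and 100% = reference agonist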
Numbers without * were called inactive.

Screening COc1ccc(CC(=O)NCC(=O)N/N=C/c2sccc2C)cc1 returned ssDAF12 agonist -1.3, DAX1 inh-1 -0.5, DAX1 inh-2 -0.1, hcDAF-12 act 6.4*, hgDAF-12 ag 1.1 and AHR act 10.2.
Screening Cc1ccc(NC(=O)C2C3CCCCC32)cc1[N+](=O)[O-] (configuration not stated) returned ssDAF12 agonist -0.7, DAX1 inh-1 2.6, DAX1 inh-2 0.4, hcDAF-12 act 2.6, hgDAF-12 ag 5.9 and AHR act 0.7.
CCOC(=O)c1sc(S(C)=O)c2c1CCc1conc1-2 (configuration not stated) was read as ssDAF12 agonist -0.3, DAX1 inh-2 -0.3, hcDAF-12 act -1.4, hgDAF-12 ag -0.6 and AHR act 2.3.
For Cc1cccc(/C=N/NC(=O)c2ccc3c(c2)OCCO3)c1O the results were ssDAF12 agonist 1.1*, DAX1 inh-1 -3.1, DAX1 inh-2 0.4, hcDAF-12 act 4.1, hgDAF-12 ag 5.8 and AHR act -1.1.
`CC(C)OC(=O)c1cc2ccccc2[nH]1` gave ssDAF12 agonist -1.9, DAX1 inh-1 -1.0, DAX1 inh-2 -0.5, hcDAF-12 act -0.2, hgDAF-12 ag 2.0 and AHR act -4.1.
For COc1ccc2nc(SCC(=O)NCc3ccc(S(N)(=O)=O)cc3)[nH]c2c1 the results were ssDAF12 agonist -1.2, DAX1 inh-1 0.3, DAX1 inh-2 0.1, hcDAF-12 act -1.4, hgDAF-12 ag -0.1 and AHR act 1.4.
CC(C)(C)n1nnnc1C(c1ccccc1)N1CCN(c2c(Cl)cncc2Cl)CC1 (configuration not stated) was read as ssDAF12 agonist -1.2, DAX1 inh-2 -2.0, hcDAF-12 act -1.6 and hgDAF-12 ag 1.2.
`c1cncc(-c2nnc(SCc3nc4ccccc4[nH]3)o2)c1` gave ssDAF12 agonist -1.7, DAX1 inh-1 -1.9, DAX1 inh-2 -1.3, hcDAF-12 act -2.4, hgDAF-12 ag -9.5 and AHR act 73.2*.
COc1ccc(N2CCN(C(=O)C3CCN(S(=O)(=O)c4ccc5c(c4)CC(C)N5C(=O)C4CC4)CC3)CC2)cc1 (configuration not stated) was read as ssDAF12 agonist -0.9, DAX1 inh-2 1.5, hcDAF-12 act -0.2 and hgDAF-12 ag 0.9.
Screening CN1CCCN(S(=O)(=O)c2ccc3c(c2)n(C)c(=O)c(=O)n3C)CC1 returned ssDAF12 agonist -0.8, DAX1 inh-2 2.0, hcDAF-12 act 0.7 and hgDAF-12 ag 2.0.
For O=C(Cn1c(=O)cnc2ccccc21)Nc1cccc(S(=O)(=O)N2CCCCC2)c1 the results were ssDAF12 agonist -0.8, DAX1 inh-1 -1.1, DAX1 inh-2 -1.2, hcDAF-12 act -2.2, hgDAF-12 ag -2.4 and AHR act 8.2.
COc1ccc(-c2cnc(C(O)c3ccc(-c4ccccc4)cc3)[nH]2)cc1 (configuration not stated) was read as ssDAF12 agonist -1.3, DAX1 inh-2 -0.3, hcDAF-12 act -0.8 and hgDAF-12 ag -0.4.
Screening CN(C(=O)c1ccc2c(c1)OCO2)C1(C)CCS(=O)(=O)C1 (configuration not stated) returned ssDAF12 agonist -0.9, DAX1 inh-1 0.3, DAX1 inh-2 1.0, hcDAF-12 act -0.3, hgDAF-12 ag -0.2 and AHR act -1.7.
Screening Cc1cccc(N2CCc3c2nc2ccc(Br)cc2c3N)c1 returned ssDAF12 agonist -0.9, DAX1 inh-1 0.5, DAX1 inh-2 -0.9, hcDAF-12 act 2.9, hgDAF-12 ag 0.7 and AHR act 108.0*.
Screening CCOc1ccc(C(=O)Nc2ccc3c(c2)OCCO3)cc1 returned ssDAF12 agonist 0.3, DAX1 inh-1 -1.2, DAX1 inh-2 2.5, hcDAF-12 act 5.9*, hgDAF-12 ag 12.4* and AHR act -3.4.
CCNC(=S)N(Cc1ccco1)Cc1cc2cc3c(cc2[nH]c1=O)OCCO3 was read as ssDAF12 agonist -0.5, DAX1 inh-1 0.3, DAX1 inh-2 0.8, hcDAF-12 act 1.1, hgDAF-12 ag 0.9 and AHR act 70.7*.
For COc1ccc(C(=O)Nc2nncs2)cc1S(=O)(=O)N1CC(c2ccccc2)CC1=O (configuration not stated) the results were ssDAF12 agonist -0.5, DAX1 inh-1 8.0*, DAX1 inh-2 0.5, hcDAF-12 act -1.9, hgDAF-12 ag -3.6 and AHR act 0.7.
Cc1ccc(/C=N/NC(=O)c2ccc3c(c2)OCCO3)s1 was read as ssDAF12 agonist 0.5, DAX1 inh-1 3.6, DAX1 inh-2 1.9, hcDAF-12 act 3.3, hgDAF-12 ag 6.4 and AHR act 37.1.
Screening O=C(CCC(=O)N/N=C/c1cc(Cl)cc(Cl)c1O)NCc1ccccc1 returned ssDAF12 agonist -0.3, DAX1 inh-1 1.6, DAX1 inh-2 0.7, hcDAF-12 act 1.7, hgDAF-12 ag -0.7 and AHR act 0.0.
Nc1c2c(=O)[nH]c(O)cc2nn1-c1ccccc1 was read as ssDAF12 agonist 1.2*, DAX1 inh-1 1.3, DAX1 inh-2 -1.2, hcDAF-12 act 4.5 and hgDAF-12 ag -1.2.
For NC(=O)c1ccc(NC(=O)COc2coc(CN3CCc4ccccc4C3)cc2=O)cc1 the results were ssDAF12 agonist -1.3, DAX1 inh-1 1.1, DAX1 inh-2 -2.8, hcDAF-12 act 0.1, hgDAF-12 ag -1.2 and AHR act -0.2.
For N#Cc1cc2c(=O)n3ccccc3nc2n(CCCn2ccnc2)c1=N the results were ssDAF12 agonist -1.5, DAX1 inh-1 0.8, DAX1 inh-2 -0.2, hcDAF-12 act -0.6, hgDAF-12 ag 0.1 and AHR act 102.0*.
For COc1cccc(NC(=O)C2CCCN2C(=O)NCc2ccccc2)c1 (configuration not stated) the results were ssDAF12 agonist -1.0, DAX1 inh-2 -0.4, hcDAF-12 act -2.0 and hgDAF-12 ag 2.1.
Clc1ccc(C2=Nn3c(nnc3-c3n[nH]c4c3CCC4)SC2)cc1 was read as ssDAF12 agonist -1.0, DAX1 inh-1 -0.8, DAX1 inh-2 -0.9, hcDAF-12 act -2.1, hgDAF-12 ag -4.0 and AHR act 48.8*.
Screening Cc1ccccc1NC(=O)c1onc2c1CCCC2 returned ssDAF12 agonist -0.1, DAX1 inh-1 3.3, DAX1 inh-2 2.3, hcDAF-12 act 3.3, hgDAF-12 ag 10.0 and AHR act 6.0.
`COc1cc(OC)c(NC(=O)c2cncn2-c2ccc(F)cc2)cc1Cl` gave ssDAF12 agonist -1.2, DAX1 inh-1 -0.5, DAX1 inh-2 -0.4, hcDAF-12 act -0.5, hgDAF-12 ag -0.9 and AHR act 65.0*.
For COc1ccc(C2N(c3ccc(C)cc3)CCN2c2ccc(C)cc2)cc1O the results were ssDAF12 agonist -0.9, DAX1 inh-1 4.9*, DAX1 inh-2 0.5, hcDAF-12 act -1.9, hgDAF-12 ag 0.5 and AHR act 3.5.
For O=C1NC(=S)CN1c1ccccc1 the results were ssDAF12 agonist -1.2, DAX1 inh-1 5.6*, DAX1 inh-2 0.3, hcDAF-12 act -1.0, hgDAF-12 ag 0.4 and AHR act -2.2.
`COc1ccc(-c2cc(C(=O)N3CCOCC3)no2)cc1` gave ssDAF12 agonist 1.3*, DAX1 inh-1 -0.9, DAX1 inh-2 2.8, hcDAF-12 act 4.7, hgDAF-12 ag 10.0 and AHR act -2.0.
